# Compound activity deposited in PubChem by National Center for Advancing Translational Sciences (NCATS).
# HT1080 IDH1KD tx – HT-1080 IDH1 knockdown cell toxicity (counter line) | 2% of 360,000 active | Potency, µM (doses to about 46.1 µM), for inactives: top-dose activity, negative = toxicity, most hits filed as cytotoxic | HT-1080 IDH1 knockdown viability, ATP luminescence, 48 h;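 also: 0% = DMSO wells and -100% = cell-free medium wells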
#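 Knockdown cells (IDH1KD HT-1080) received compounds 2 h after plating at 750 cells/well and were kept 48 h at 37 °C in 5% FBS RPMI. A CellTiter-Glo luminescence read gave % activity for curve fitting.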
# TDP1 cell noCPT – qHTS for Inhibitors of human tyrosyl-DNA phosphodiesterase 1 (TDP1): qHTS in cells in absence of CPT. DT40 Tdp1-/- hTDP1 cells, no CPT, ATP luminescence, 48 h. Potency, µM (highest dose often 46.2 µM), without a hit: top-dose activity change, negative = growth inhibition, hits mostly inhibitors. 15% of 420,000 active; also: % is scaled to controls: 0 for no effect and ±100 for the full control effect; nearly all actives have a fitted effect of over 55% in size
#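 Growth of hTDP1-complemented DT40 Tdp1-knockout cells is measured by ATP luminescence after at least 48 hr compound exposure at 37 °C, with DMSO substituting for the 20 nM CPT used in the parallel screen.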
# HepG2 tox – HepG2 cytotoxicity, counter-screen for TGF-b inhibitors. HepG2 CAGA-GFP viability, ATP luminescence, 18 h. Potency, µM (series often up to 46.1 µM), inactives show at the top dose activity change, negative = cytotoxicity, usual class: cytotoxic. 0.76% of 410,000 active
#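 CellTiter-Glo luminescence gave cytotoxicity after 18 hours at 37 degrees C. The cells were HepG2 CAGA-GFP in 1% FBS DMEM, stimulated with 500 pg/mL TGF-beta after compound addition. %Activity was normalised to no-cell wells (complete cell-killing) and DMSO (no toxicity), and curves were fitted and classified.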
# TGFb SMAD3 inh – TGF-b pathway inhibition | Potency, µM (series often up to 46.1 µM), without a hit: at the highest dose activity, negative = inhibition, usual class: inhibitors | 1.2% of 410,000 active | HepG2 CAGA-GFP TGF-b/SMAD3 reporter, GFP fluorescence, 18 h; TGF-beta stimulated, 500 pg/mL final | AID 588855; also: % is scaled to controls: 0 for no effect and ±100 for the full control effect; nearly all actives have a fitted effect of over 65% in size
#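 HEPG2 CAGA-GFP cells (1000/well, DMEM with 1% FBS) were pre-incubated 2 h at 37 degrees C, given compound by pin tool, then stimulated with TGF-beta at 500 pg/mL final for 18 h before per-cell GFP fluorescence imaging.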
# HT1080NT lethal – kills 2HG-producing HT-1080-NT fibrosarcoma cells; Potency, µM (doses to about 46.1 µM), for the others: at the top dose activity, negative = less viability, actives largely listed as cytotoxic; 1.6% of 360,000 active; AID 686970; HT-1080-NT fibrosarcoma viability, CellTiter-Glo ATP luminescence, 48 h;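 also: NT is the 2HG producing partner of a matched IDH1 knockdown line; 0% = DMSO-treated cells and -100% = media-only wells without cells; nearly all actives have a fitted effect of over 55% in size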
#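 Read-out is CellTiter-Glo luminescence after 10 minutes at room temperature, following 48 hours' compound treatment of HT-1080-NT cells (750 cells/well, RPMI, 5% FBS, 37 degrees C).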
# DT40 TDP1 CPT – growth inhibition of DT40 Tdp1-/-;hTDP1 cells with camptothecin (screen for TDP1 inhibitors) | Potency, µM (doses to about 46.2 µM), inactives show at the top dose activity change, negative = growth inhibition, actives largely listed as inhibitors | AID 686979 | chicken DT40 Tdp1-/-;hTDP1 cells + 20 nM CPT, ATP luminescence, 48 h | 12% of 420,000 active; also: % is scaled to controls: 0 for no effect and ±100 for the full control effect; nearly all actives have a fitted effect of over 55% in size
#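 Chicken DT40 Tdp1-/- cells complemented with human TDP1, 400 cells/well, exposed to compounds plus 20 nM camptothecin for at least 48 h at 37 C; viability read as ATP content by CellTiter-Glo luminescence.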
# An asterisk follows results filed as active; i = inactive; ? = inconclusive; nt = no result shown; [ ] = another dose, or the depositor's remark. An excerpt weighted towards active compounds, which were near 17% of everything screened. Calls follow the shape of the dose curve; as a rule, active = well fitted curve in the direction sought with a large enough effect; inconclusive = small, poorly fitted or top-dose-only effect, or another doubt; inactive = no such curve, though single readings can be large; an effect the other way counts as inactive or inconclusive. Potency is read from the fitted curve at half-maximal effect.
SMILES,HT1080 IDH1KD tx,TDP1 cell noCPT,HepG2 tox,TGFb SMAD3 inh,HT1080NT lethal,DT40 TDP1 CPT
CCOC(=O)c1c(-c2ccccc2)csc1NC(=O)c1cc(-c2cccc(OC)c2)on1,nt,9%,6%,3%,nt,?
O=c1[nH]n(Cc2ccccc2)c2ccccc12,11%,-10%,-19%,-12%,18%,33%
O=C(C[n+]1ccc(C(=O)c2ccccc2)cc1)Nc1ccccc1OC(F)F,-15%,16µM*,14%,20%,-7%,?
CCCCOc1ccc(C(=O)NCC2(N3CCN(C)CC3)CCCCC2)cc1,nt,18µM*,-20%,0%,nt,?
O=C(Nc1ccc(N=Nc2ccccc2)c(NC(=O)C2CCCO2)c1)C1CCCO1 (stereo not drawn),?,21µM*,-4%,-7%,?,8.2µM*
CCCCCCCCCCCCC/C=C/[C@@H](O)[C@H](CO)NC(=O)CCCCCCC,nt,-12%[4.12 µM],nt,nt,nt,-2%[4.12 µM]
Cc1onc(-c2ccccc2)c1C(=O)NNC(=S)NC(=O)c1ccc(Br)cc1,?,?,-34%,0%,?,?
COc1ccc(CNC(=O)Cc2nn(C)c(=O)c3ccccc23)cc1,-20%,7.3µM*,-1%,6%,-9%,10µM*
Cc1cc(NCc2ccccn2)n2nc(C)c(-c3ccccc3)c2n1,-14%,0.046µM*,-35%,11µM*,?,0.052µM*
O=C(Cc1cccc2ccccc12)NCC(=O)N1CCN(Cc2cccc(C(F)(F)F)c2)CC1,-23%,10µM*,-36%,11µM*,-23%,10µM*
CC(OC(=O)/C=C/c1cccs1)C(=O)Nc1ccc(C(N)=O)cc1 (stereo not drawn),-6%,?,2%,0%,0%,?
CC(=O)OC1CC[C@]2(C)C(CC(OC(C)=O)[C@@]3(C)C4=CC(=O)OC(c5ccoc5)[C@]4(C)CCC23)C1(C)C (stereo partly drawn),nt,21µM*,nt,nt,nt,?
CCOC(=O)COc1cccc2c(=O)n(CC(=O)NCc3ccc4c(c3)OCO4)ccc12,?,1.8µM*,-3%,-3%,4.6µM*,1.8µM*
CN(C)CCN1CCN(C2CN(C3CCCC3)S(=O)(=O)C2)CC1 (stereo not drawn),18%,2%,9%,5%,24%,-13%
CC1(C)CC(=O)C=C(c2ccc(-c3cnn(Cc4ccccc4)c3)cc2)C1=O,?,?,-37%,-6%,2%,?
COC(=O)c1cccc(NC(=O)/C=C/c2ccc([N+](=O)[O-])cc2)c1,2%,?,4%,3%,5%,-5%
COc1ccc(C(=O)Nc2cccc(OC(=O)c3ccc(C)c(C)c3)c2)cc1,-15%,23µM*,-27%,?,-24%,-75%
CCC(=O)N1CCC1(C)C(=O)Nc1nccs1 (stereo not drawn),13%,?,-20%,-39%,21%,-6%
COc1ccc(NC(=O)C2CCN(S(=O)(=O)c3c(C)noc3C)CC2)cc1Cl,4%,-24%,-2%,-15%,?,-9%
Cc1cccc(OCc2nnc(SCC(=O)N(C)C3CCCCC3)o2)c1,2%,?,-5%,-11%,-6%,18µM*
CN(c1ccccc1)S(=O)(=O)c1cccc(NC(=O)C2CC(=O)N(Cc3ccccc3)C2)c1 (stereo not drawn),-1%,21µM*,7%,?,0%,16µM*
O=C(NC1CC1)c1ccc2nc(-c3ccco3)c(-c3ccco3)nc2c1,nt,13µM*,-12%,-16%,nt,?
CCCNC(=S)N1CCC(NC(=O)Nc2ccc(C)cc2)CC1,-1%,-9%,-4%,-16%,3%,-1%
CN(C)c1ccc(/C=C/c2cc(=O)[nH]c3ccccc23)cc1,nt,-29%,2%,-7%,nt,-30%
CN(CC(=O)Nc1ccc(Cl)c(C(F)(F)F)c1)C(=O)CCN1C(=O)C2CC=CCC2C1=O (stereo not drawn),-18%,?,0%,-24%,-2%,9.2µM*
SMILES,HT1080 IDH1KD tx,TDP1 cell noCPT,HepG2 tox,TGFb SMAD3 inh,HT1080NT lethal,DT40 TDP1 CPT
CC1CCCC(NC(=O)c2cccc(S(=O)(=O)N3CCCCC3)c2)C1C (stereo not drawn),2%,?,-18%,4%,-1%,21µM*
O=S(=O)(NCCN1CCOCC1)c1cc(Cl)ccc1Cl,19%,-19%,10%,27%,10%,-19%
O=S(=O)(/N=C(\c1ccc(F)cc1)N1CCOCC1)c1ccccc1,7%,-5%,-5%,-8%,1%,1%
CCCN1C(=O)/C(=C/C=C2\N(CC)c3ccccc3C2(C)C)SC1=S,-14%,13µM*,-3%,51%,3%,?
COc1ccccc1OC(C)C(=O)Nc1ccc(-c2nc3ccccc3s2)cc1 (stereo not drawn),nt,?,3%,-11%,nt,-26%
CCOC(=O)Cn1ncc2c3ccccc3n(CC(=O)OCC)c2c1=O,-6%,-5%,2%,-7%,-8%,-26%
COc1ccc(C)cc1NC(=O)C1CCCN(S(=O)(=O)c2cccc3cccnc23)C1 (stereo not drawn),0%,?,-7%,?,-6%,?
